Source: PubChem
KKLEB cytotox = cytotoxicity in KKLEB CF airway cells, primary screen, cytotoxicity control for CF NF-kB inhibitor project, cell-based, uHTS, fluorescence assay plates; activity change (cytotoxicity), % at 5 µM; AID 602141, 2011; 0.36% of 360,000 active; KKLEB CF airway cells viability, ATPlite luminescence, overnight; hits give low values; cells stimulated with P. aeruginosa culture filtrate;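 active = corrected activity change at or below -50% at 5 µM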
HIF-2a inh = HIF-2a reporter inhibitors, primary screen, luminescence, 786-0 RCC cells; 0.72% of 360,000 active; inhibition, % at 18.8 µM; 786-0 RCC cells HIF-2a reporter, luciferase luminescence, overnight; AID 624352, 2012;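 active = inhibition of the luminescence signal of 40% or more relative to plate controls, in a single-dose primary screen at 18.75 µM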
Shn3 inh set2 = reduction of Shn3 3'UTR firefly luciferase signal, primary screen, Schnurri-3 inhibitor project, cell-based, Clone20 osteoblasts, set 2. Clone20 osteoblast Shn3 3'UTR firefly luciferase, 24 h. inhibition, % at 12.5 µM. 0.52% of 360,000 active. AID 588674, 2011;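 active = mean inhibition of at least 75% with every replicate also reaching 75%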;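 also: 0% = median of neutral control wells and 100% = pilot-screen positive control compound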
CF NFkB block = inhibitors of PAF-induced NF-kB signaling, primary screen, cell-based, GFP fluorescence, uHTS | 0.86% of 360,000 active | KKLEB NF-kB-GFP reporter, GFP fluorescence overnight | inhibition, % at 5 µM;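 active = at least 50% inhibition at 5 µM, scaled per plate between neutral and stimulator controls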;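 also: PAF is a Pseudomonas aeruginosa culture filtrate used as stimulus; plate controls were PAF-stimulated DMSO wells for no effect and unstimulated DMSO wells for full effect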
TRPM1 prom inh = inhibitors of MITF-dependent TRPM1 promoter reporter, primary screen, cell-based, SK-MEL-5, single point, luciferase. SK-MEL-5 TRPM1 promoter luciferase, 24 h. inhibition, % at 12.5 µM. 0.83% of 330,000 active;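 active = mean inhibition across replicates of 60% or more, whatever share of single replicates reaches that level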
Peg3 prom inh = Peg3 promoter-driven luciferase inhibitors, primary screen, cell-based, HeLa, luciferase luminescence. HeLa PEG-Prom luciferase reporter, overnight. inhibition, % at 20 µM. 1.7% of 360,000 active;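 active = inhibition of at least 50% at 20 µM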
* marks the source's active call; other numbers are inactive results; x = no result shown. In the library only some 2.8% were active in any assay of this set; here they are far more common.

SMILES	KKLEB cytotox	HIF-2a inh	Shn3 inh set2	CF NFkB block	TRPM1 prom inh	Peg3 prom inh
Cc1sc2ncnc(N3CCN(CCOc4ccc(Cl)cc4)CC3)c2c1C	-24	-10	85*	0	30	12
CC[N+](C)(CC)CCOC(=O)C(O)(c1ccccc1)C1CCCCC1 (stereo not given)	6	29	24	54*	-13	-10
CCOC(=O)[C@@H]1[C@H]2COc3ccc(Br)cc3[C@@H]2N2C(=O)N(c3ccc(C)cc3)C(=O)[C@]12C	-11	11	-5	1	7	2
CC12CCC(C(=O)OC3CCCCC3)(OC1=O)C2(C)C (stereo not given)	-8	13	3	7	12	12
CCOc1cc(/C=C2\C(=O)N(Cc3ccc(C)cc3)C(C)=C2C(=O)OC)ccc1O	4	32	-2	-11	8	30
CCOC(=O)N1CCC(NC(=O)c2ccc3c(c2)N=C(CC)c2cc(C)ccc2S3)CC1	7	19	40	17	25	34
CC1OC2CC(=O)OC2C2=C1C(=O)c1c(O)cccc1C2=O (stereo not given)	-83*	90*	94*	91*	x	103*
COCCCN1C(=O)c2ccc(C(=O)NCCc3ccccc3)cc2C1=O	-20	-126	-36	3	-37	-59
CCCC[C@@H](CNC)NC[C@H](Cc1ccc(O)cc1)NCCc1ccc(OCC)cc1	-12	-2	17	12	96*	97*
COc1ccc(C(=O)Nc2nc3ccc(OC)cc3s2)cc1	10	-256	-112	-9	-54	-298
CCOC(=O)c1ccc(Nc2sc(C(=O)c3cccc([N+](=O)[O-])c3)c(N)c2C#N)cc1	-8	4	-18	-5	21	52*
O=C(NCCc1csc(-c2cccnc2)n1)c1ccccc1Br	0	-19	-5	3	-20	-20
O=c1c2c(-c3ccccc3)csc2nc2c3ccccc3c(NCCN3CCOCC3)nn12	-10	-101	-9	-18	6	108*
Cc1ccc(S(=O)(=O)CCC(=O)c2cccc([N+](=O)[O-])c2)cc1	5	37	7	0	19	110*
COc1ccc(/C=C2\SC(=O)N(CCCC(=O)Nc3ccc(C(=O)O)cc3)C2=O)cc1OC	1	13	-2	-18	-2	11
Cc1nn(-c2ccccc2)c(C)c1/C=N/NC(=O)CSc1nc2ccccc2c(=O)n1-c1ccc(Br)cc1	-20	11	28	21	-5	58*
Cc1ccc(S(=O)(=O)n2nc(OC(=O)c3c(-c4ccccc4Cl)noc3C)cc2N)cc1	-5	17	6	27	11	17
Cc1cc(C(=O)NNC(=O)NC(C)C)no1	-8	6	15	14	15	7
O=C(NC(=S)Nc1nc2ccccc2s1)c1cccs1	-56*	-232	-49	-12	-54	-225
CCc1c(C)sc(NC(=O)Cc2ccccc2C)c1C(=O)N1CCOCC1	18	6	14	0	-15	5
COC(=O)c1c(NC(=O)c2cccc(S(=O)(=O)N3CCN(C)CC3)c2)sc(C)c1C	-22	6	16	0	-9	25
CCn1cc(C(=O)NCc2cccc(F)c2)c(=O)c2cc(F)c(N3CCN(C(=O)c4ccco4)CC3)cc21	-1	18	63	4	32	55*
CCN(CC)CCNC(=O)c1ccc(NC(=O)c2cn(-c3ccc(F)cc3)nc2-c2cccc(OC)c2)cc1	-19	-17	-9	-16	98*	101*
COc1cc(C(=O)NC(=S)NNC(=O)c2cnccn2)cc(OC)c1OC	4	19	89*	-2	-1	13
O=C(CSc1cn[nH]n1)Nc1ccccc1C(=O)O	5	8	8	-26	8	19
CSCC[C@H](NC(=O)Nc1ccc(S(N)(=O)=O)cc1)C(=O)O	8	11	11	-4	-3	6
O=C1/C(=C/c2ccccc2F)SC(=S)N1CC(=O)N1CCCCC1c1cccnc1 (stereo not given)	-28	20	-6	74*	12	76*
